Reference: PubChem BioAssay AID1159580 (chemical genetic matrix, 2015)
Screen size: about 5,500 compounds; about 2,000 (36%) were called active. Inconclusive results (about 18%) are left out. Rule as the data show it: active = normalized growth mostly below about 0.91 (no sharp cut-off); inconclusive = no clear call, values can overlap the other calls; inactive = mostly above about 0.92. The list shows a part of the results.

Experiment: chemical genetic growth profiling, strain panel (AID 1159580);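 also: tested at 20 µM; growth read once vehicle control cultures reached saturation at 30 °C; 1 = growth at the plate median or of vehicle wells; lower values mean less growth of the strain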
Settings: growth OD

Measured: normalized growth

CCCCN(CCCC)CCCOC(=O)c1ccc(N)cc1
inactive: S. cerevisiae deletion strains, locus YJR075W, strain HOC1, active compounds read low 0.981 | S. cerevisiae deletion strains, locus YKL009W, strain mrt4, active compounds read low 0.989 | S. cerevisiae deletion strains, locus YKL068W, active compounds read low 0.969 | S. cerevisiae deletion strains, locus YKL085W, strain MDH1 (second series), active compounds read low 0.987 | S. cerevisiae deletion strains, locus YKL085W, strain MDH1, active compounds read low 0.987 | S. cerevisiae deletion strains, locus YKL160W, strain elf1, active compounds read low 0.995 | S. cerevisiae deletion strains, locus YKL190W, strain CNB1, active compounds read low 0.988 | S. cerevisiae deletion strains, locus YKR001C, strain vps1, active compounds read low 0.98 | S. cerevisiae deletion strains, locus YKR026C, strain gcn3, active compounds read low 0.993 | S. cerevisiae deletion strains, locus YKR091W, strain srl3, active compounds read low 0.992 | S. cerevisiae deletion strains, locus YLL001W, strain dnm1, active compounds read low 0.996 | S. cerevisiae deletion strains, locus YLL026W, active compounds read low 0.995 | S. cerevisiae deletion strains, locus YLL041C, strain sdh2, active compounds read low 0.995 | S. cerevisiae deletion strains, locus YLR027C, strain aat2, active compounds read low 0.996 | S. cerevisiae deletion strains, locus YLR039C, strain RIC1, active compounds read low 0.863 | S. cerevisiae deletion strains, locus YLR058C, strain SHM2, active compounds read low 0.99 | S. cerevisiae deletion strains, locus YLR102C, strain apc9, active compounds read low 1.01 | S. cerevisiae deletion strains, locus YLR113W, strain HOG1, active compounds read low 0.986 | S. cerevisiae deletion strains, locus YLR221C, strain rsa3, active compounds read low 0.98 | S. cerevisiae deletion strains, locus YLR258W, strain gsy2, active compounds read low 0.985 | S. cerevisiae deletion strains, locus YLR262C, strain YPT6 (second series), active compounds read low 0.935 | S. cerevisiae deletion strains, locus YLR262C, strain YPT6, active compounds read low 0.876 | S. cerevisiae deletion strains, locus YLR268W, strain sec22, active compounds read low 0.92 | S. cerevisiae deletion strains, locus YLR320W, strain mms22, active compounds read low 0.993 | S. cerevisiae deletion strains, locus YLR330W, strain CHS5, active compounds read low 0.988 | S. cerevisiae deletion strains, locus YLR342W, strain FKS1 (second series), active compounds read low 1.06 | S. cerevisiae deletion strains, locus YLR342W, strain FKS1, active compounds read low 0.996 | S. cerevisiae deletion strains, locus YLR357W, strain rsc2, active compounds read low 0.99 | S. cerevisiae deletion strains, locus YLR370C, strain arc18, active compounds read low 0.995 | S. cerevisiae deletion strains, locus YLR371W, strain rom2, active compounds read low 0.992 | S. cerevisiae deletion strains, locus YLR384C, strain iki3, active compounds read low 0.995 | S. cerevisiae deletion strains, locus YLR418C, strain cdc73, active compounds read low 1.02 | S. cerevisiae deletion strains, locus YML016C, strain PPZ1, active compounds read low 0.993 | S. cerevisiae deletion strains, locus YML032C, strain rad52, active compounds read low 0.965 | S. cerevisiae deletion strains, locus YML120C, strain ndi1, active compounds read low 0.988 | S. cerevisiae deletion strains, locus YML124C, strain tub3, active compounds read low 0.997 | S. cerevisiae deletion strains, locus YMR058W, strain fet3, active compounds read low 0.999 | S. cerevisiae deletion strains, locus YMR078C, strain ctf18, active compounds read low 0.993 | S. cerevisiae deletion strains, locus YMR125W, strain sto1, active compounds read low 0.992 | S. cerevisiae deletion strains, locus YMR129W, active compounds read low 0.988 | S. cerevisiae deletion strains, locus YMR205C, strain PFK2, active compounds read low 0.991 | S. cerevisiae deletion strains, locus YMR223W, strain ubp8, active compounds read low 1.01 | S. cerevisiae deletion strains, locus YMR231W, strain pep5, active compounds read low 0.997 | S. cerevisiae deletion strains, locus YMR263W, strain SAP30, active compounds read low 0.982 | S. cerevisiae deletion strains, locus YMR307W, strain GAS1, active compounds read low 1.06 | S. cerevisiae deletion strains, locus YNL067W, strain RPL9B, active compounds read low 0.963 | S. cerevisiae deletion strains, locus YNL071W, strain lat1, active compounds read low 0.994 | S. cerevisiae deletion strains, locus YNL128W, strain TEP1, active compounds read low 0.994 | S. cerevisiae deletion strains, locus YNL153C, strain GIM3, active compounds read low 0.976 | S. cerevisiae deletion strains, locus YNL183C, strain NPR1, active compounds read low 0.921 | S. cerevisiae deletion strains, locus YNL209W, strain ssb2, active compounds read low 0.985 | S. cerevisiae deletion strains, locus YNL233W, strain BNI4, active compounds read low 0.985 | S. cerevisiae deletion strains, locus YNL248C, strain rpa49, active compounds read low 0.976 | S. cerevisiae deletion strains, locus YNL250W, strain rad50, active compounds read low 0.983 | S. cerevisiae deletion strains, locus YNL271C, strain bni1, active compounds read low 0.984 | S. cerevisiae deletion strains, locus YNL298W, strain CLA4, active compounds read low 0.978 | S. cerevisiae deletion strains, locus YNL307C, strain MCK1, active compounds read low 0.982 | S. cerevisiae deletion strains, locus YNL322C, strain KRE1 (second series), active compounds read low 0.991 | S. cerevisiae deletion strains, locus YNL322C, strain KRE1, active compounds read low 0.994 | S. cerevisiae deletion strains, locus YNR049C, strain mso1, active compounds read low 0.998 | S. cerevisiae deletion strains, locus YNR052C, strain pop2, active compounds read low 0.992 | S. cerevisiae deletion strains, locus YOL006C, strain TOP1, active compounds read low 0.938 | S. cerevisiae deletion strains, locus YOL012C, strain htz1 0.971 | S. cerevisiae deletion strains, locus YOL147C, strain pex11, active compounds read low 0.989 | S. cerevisiae deletion strains, locus YOR001W, strain rrp6, active compounds read low 0.995 | S. cerevisiae deletion strains, locus YOR061W, strain CKA2, active compounds read low 0.992 | S. cerevisiae deletion strains, locus YOR069W, strain VPS5, active compounds read low 0.995 | S. cerevisiae deletion strains, locus YOR070C, strain gyp1, active compounds read low 0.993 | S. cerevisiae deletion strains, locus YOR080W, strain dia2, active compounds read low 0.996 | S. cerevisiae deletion strains, locus YOR083W, strain WHI5, active compounds read low 0.984 | S. cerevisiae deletion strains, locus YOR106W, strain vam3, active compounds read low 0.995 | S. cerevisiae deletion strains, locus YOR136W, strain idh2, active compounds read low 0.994 | S. cerevisiae deletion strains, locus YOR144C, strain elg1, active compounds read low 0.986 | S. cerevisiae deletion strains, locus YOR184W, strain ser1, active compounds read low 0.979 | S. cerevisiae deletion strains, locus YOR231W, strain MKK1, active compounds read low 0.961 | S. cerevisiae deletion strains, locus YOR265W, strain rbl2, active compounds read low 0.998 | S. cerevisiae deletion strains, locus YOR270C, strain vph1, active compounds read low 1.01 | S. cerevisiae deletion strains, locus YOR290C, strain snf2, active compounds read low 0.986 | S. cerevisiae deletion strains, locus YOR316C, strain cot1, active compounds read low 0.978 | S. cerevisiae deletion strains, locus YPL051W, strain arl3, active compounds read low 0.995 | S. cerevisiae deletion strains, locus YPL055C, strain LGE1, active compounds read low 0.986 | S. cerevisiae deletion strains, locus YPL078C, strain atp4, active compounds read low 0.988 | S. cerevisiae deletion strains, locus YPL106C, strain sse1, active compounds read low 0.977 | S. cerevisiae deletion strains, locus YPL240C, strain hsp82, active compounds read low 0.997 | S. cerevisiae deletion strains, locus YPL241C, strain CIN2, active compounds read low 1 | S. cerevisiae deletion strains, locus YPL256C, strain CLN2, active compounds read low 0.937 | S. cerevisiae deletion strains, locus YPR119W, strain clb2, active compounds read low 0.969 | S. cerevisiae deletion strains, locus YPR141C, strain kar3, active compounds read low 0.987 | S. cerevisiae deletion strains, locus YPR163C, strain tif3, active compounds read low 0.973 | S. cerevisiae deletion strains, locus YPR167C, strain met16, active compounds read low 0.978 | S. cerevisiae deletion strains, strain wtn01, active compounds read low 0.97 | S. cerevisiae strains, strain wild type, active compounds read low 1
